High-throughput results from PubChem BioAssay.
Only some compounds are listed: those with a hit (about 4.3% of all), similar ones and a draw of the others.
GLP1R ag – activates the human GLP-1 receptor; P43220; HEK293 GLP-1R CRE-luciferase, luminescence, 4-6 h; cells express a hypersensitive GLP-1R form; Potency, µM (highest dose often 45.6 µM), for inactives: at the highest dose activation, hits mostly activators; 380,000 compounds, 0.007% hits; note: potency is the fitted concentration of half-maximal effect; % of control where 0% means no effect
D3 ag – D3 dopamine receptor (human) agonism; max activation, %; AID 652048; 410,000 compounds, 0.58% hits; D3R DiscoveRx beta-arrestin cells, luminescence, 90 min; P35462; in the data active = max activation above about 30%; note: 0% is about no effect
Target sequence (P35462 whole entry, looked up): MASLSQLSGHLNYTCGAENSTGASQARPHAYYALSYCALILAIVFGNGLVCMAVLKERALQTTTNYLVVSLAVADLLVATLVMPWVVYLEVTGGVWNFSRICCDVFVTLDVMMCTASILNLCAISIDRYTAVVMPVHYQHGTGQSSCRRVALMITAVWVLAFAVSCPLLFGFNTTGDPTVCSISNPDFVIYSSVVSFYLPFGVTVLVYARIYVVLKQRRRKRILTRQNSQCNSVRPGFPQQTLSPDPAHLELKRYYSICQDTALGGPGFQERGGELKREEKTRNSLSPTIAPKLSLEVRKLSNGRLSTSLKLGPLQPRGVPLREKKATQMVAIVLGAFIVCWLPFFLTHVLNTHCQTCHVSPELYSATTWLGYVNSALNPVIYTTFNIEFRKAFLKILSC
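Agonist mode: compounds and dopamine controls were applied to plated cells for 90 min at 37 degrees C after an overnight attachment at 1500 cells/well. Luminescent read-out followed 30 - 60 minutes at room temperature with DiscoveRx detection reagent.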
GLP-1R inv ag – inverse agonists of human GLP-1 receptor; P43220; HEK293 GLP-1R CRE-luciferase, luminescence, 24 h; GLP-1R form is constitutively active; Potency, µM (doses to about 38.3 µM), for inactives: at the top dose activity change, negative = inhibition, usual class: inhibitors; 410,000 compounds, 1.6% hits; note: potency is the fitted concentration of half-maximal effect; % is set by controls: 0 for no effect and ±100 for the full control effect; nearly all actives have a fitted effect of over 55% in size
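Stable HEK293 clone (constitutively active GLP-1R + cAMP-response luciferase); 200 cells/uL plated, 12 h pre-culture, compound 24 hr, 37 deg C/5% CO2; detection reagent 12 min RT; luminescence.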
DRD3 antagonist – D3 dopamine receptor (human) antagonism | P35462 | max response, negative = inhibition, % | D3R cells, DiscoveRx beta-arrestin luminescence, antagonist mode; hits give low values | 360,000 compounds, 2.5% hits | AID 652054; in the data active = max response below about -50%; inconclusive = no clear call, values can overlap the other calls; note: % is set by controls: 0 for no effect and ±100 for the full control effect
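Cells plated overnight at 1500 cells/well, then exposed to library compounds with dopamine controls for 90 minutes at 37 degrees C. DiscoveRx reagent added for 30–60 minutes at room temperature; luminescence read, quantitative HTS format.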
* = called active by the depositor; ? = inconclusive; · = no result shown; [ ] = dose if it differs, or a comment. Unless noted, calls come from the whole dose curve; as a rule, active = well fitted curve in the direction sought with a large enough effect; inconclusive = small, poorly fitted or top-dose-only effect, or another doubt; inactive = no such curve, though single readings can be large; an effect the other way counts as inactive or inconclusive.

SMILES	GLP1R ag	D3 ag	GLP-1R inv ag	DRD3 antagonist
COC(=O)c1c(NC(=O)CSc2nnc(-c3ccco3)n2Cc2ccccc2)sc(C)c1C	-1%	-1	13µM*	19
Cc1ccc(NC(=O)CSc2nc3c(c(=O)[nH]2)CN(Cc2ccccc2)CC3)cc1Cl	·	-17	5%	·
Cc1cccc(CC(=O)NC2CC(=O)N(c3ccccc3)C2)c1 (stereo not given)	·	1	9%	·
COc1ccc(CN2CCc3cc(OC)c(OC)cc3C2)cc1O	-8%	-56	?	-58*
COc1ccc(CCNC(=O)NCc2noc3ccc(C)cc23)c(OC)c1	·	4	15%	·
O=C(NN1C(=O)c2cc(Br)ccc2NC1c1cc(Br)cc(Br)c1O)c1ccncc1 (stereo not given)	5%	-16	-29%	-66*
O=C1CC(=C(c2ccccc2)c2ccccc2)C(=O)N1CCCCN1CCN(c2cccc(Cl)c2)CC1	-9%	23	?	-52*
CCOc1ccc(-c2nc(CSCC(=O)NC3CC3)c(C)o2)cc1	6%	-4	?	11
COC(=O)/C(=C\c1ccc(O)cc1)c1nc2ccccc2[nH]1	-5%	-5	9%	3
Cc1cn([C@H]2C[C@H](O)[C@@H](CNC(=O)c3ccccn3)O2)c(=O)[nH]c1=O	8%	4	1%	-15
O=c1c2cnn(-c3ccccc3)c2nc(-c2cccs2)n1-c1cccc(Cl)c1	5%	1	8.9µM*	-25
CC(C(=O)NCCCc1ccccc1)n1cccc1C(=O)c1ccccc1 (stereo not given)	13%	16	11µM*	5
C=CCN1C2CCCC1CC(NC(=S)Nc1ccc(Cl)cc1)C2 (stereo not given)	-1%	-9	?	3
COc1ccc(OC)c(CN2CCN(CCc3ccccc3)C(CCO)C2)c1 (stereo not given)	8%	-15	?	-56*
CCCOc1ccc(C(=O)NCCO)cc1	-7%	2	0%	92
COc1ccc(/C=C/C(=O)c2ccc3c(c2)OCCO3)cc1[N+](=O)[O-]	2%	-1	?	-51*
C=CC(=O)Oc1ccc(N2Cc3ccccc3C2=O)cc1	-9%	-2	-45%	-64*
NC(=S)N/N=C/c1ccccc1OCCSc1ccc(Cl)cc1	0%	-16	2.8µM*	?
CCCCCCCNC(=O)COc1ccc2c(c1)C(=O)CC(C)(C)O2	10%	-5	1%	16
CC(=O)N[C@H]1[C@H]([C@H](O)[C@H](O)CO)OC(C(=O)O)=C[C@@H]1N=C(N)N	·	-7	·	·
COc1cc(OC)cc(-c2c(Sc3ccccc3)c3cc(-c4cnc(OC)nc4)ccc3n2C)c1	2%	40*	21%	?
O=C(c1ccccc1F)N1CCN(Cc2ccccc2F)CC1	6%	-12	-36%	-57*
COc1ccc(-c2nc(SCC(=O)NC(C)CCc3ccccc3)n[nH]2)cc1 (stereo not given)	·	15	-31%	·
O=[N+]([O-])c1cc(Cl)cc(/C=N\Nc2ccccn2)c1O	-27%	-34	?	-106*
CC(C)c1ccc(OCCCCN2CCCCC2)cc1	12%	-21	?	-88*
SMILES	GLP1R ag	D3 ag	GLP-1R inv ag	DRD3 antagonist
Cc1ccc2c(c1)c1c(c(=O)n(-c3ccccc3C)c(=O)n1CC(=O)NCCC1=CCCCC1)n2C	-1%	-8	2%	·
CCCCC1(C)Cc2ccccc2C(=S)N1 (stereo not given)	5%	-8	-30%	-50*
CC(C)c1ccc(NC(=O)C(c2ccc3c(c2)OCO3)N2CCN(C(=O)c3ccco3)CC2)cc1 (stereo not given)	1%	1	10µM*	-22
CCOc1ccccc1C1c2[nH]c3ccccc3c2C[C@H]2C(=O)N(C3CCN(Cc4ccccc4)CC3)CC(=O)N12 (stereo not given in full)	8%	-38	?	-105*
COc1ccc(CC(=O)Nc2cc(-c3cn4cccnc4n3)ccc2OC)cc1	·	11	-3%	·
O=C(Cn1ncc2c(=O)oc3ccccc3c21)N1CCN(c2ccc(Cl)cc2)CC1	-1%	-2	2%	·
Cc1ccc2cc3cc(C(=O)NCCCN4CCCCCC4)oc3nc2c1	3%	-11	6%	-75*
